# Results filed as inconclusive are left out. Values without a mark were called inactive. The source made the active and inactive calls. Calls follow the shape of the dose curve; as a rule, active = well fitted inhibition curve with a large enough effect; inconclusive = small, poorly fitted or top-dose-only effect; inactive = flat fitted curve, though single readings scatter. Where a SMILES comes first, the peptide text is derived from it. Bridges are numbered along the chain shown (N, C = ends). [ ]: non-standard residue; d: D form. hArg = N=C(N)NCCCC[C@H](N)C(=O)O; Mpa = O=C(O)CCS
# Molecular target: Voltage-gated inwardly rectifying potassium channel KCNH2 (Homo sapiens) (UniProt Q12809)
# Experiment: qHTS Assay for Small Molecule Inhibitors of the Human hERG Channel Activity (AID 588834);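 also: lower thallium flux fluorescence means stronger hERG block; nearly all actives have a fitted effect of over 50% in size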; as to activity change, negative = inhibition: top concentration of the series differs between compounds
# Conditions: U2OS BacMam hERG, FluxOR thallium flux fluorescence; series mostly up to 46.1 µM; activity change, negative = inhibition: at the top concentration
# Description: NIH Chemical Genomics Center [NCGC]
# National Institutes of Environmental Health Sciences [NIEHS]
# National Toxicology Program [NTP]
# We have developed a 1536-well cell-based assay for quantitative high throughput screening (qHTS) to determine in vitro hERG channel blockage as a measure of cardio toxicity with small molecules. This particular assay uses the U2OS cell line which is derived from human osteosarcoma.
# NCGC Assay Protocol Summary:
# HERG assay (FluxORTM thallium flux assay) was initially developed by Invitrogen/Molecular Probes, and then miniaturized into 1536-well plate in a homogeneous format by NCGC. This assay measures the activity of potassium channel using thallium dye (FluxOR) flux as surrogate measurement for potassium into the cells with a FDSS-7000 kinetic plate reader (Hamamatsu Corp., Hamamatsu City, Japan). The hERG ion channel is transduced into mammalian cells (U2OS) using a baculovirus (Bacmam) construct harboring the hERG K+ ion channel. So far we screened LOPAC1280 library (Sigma), the NTP collection of 1408 compounds, and the NCGC Pharmaceutical Collection (NPC), in which many well defined HERG blockers are present. The rank order potencies of many of these compounds are similar to that of other HERG assays (membrane potential, Rb+ flux, patch clamp, etc). This quick and homogeneous assay is also found to be sensitive, specific, and robust.
# Using the FluxORTM thallium flux assay, the activity of potassium channel using thallium dye (FluxOR) flux as surrogate measurement for potassium into the cells was measured in the U2OS cell line transduced with hERG K+ ion channel using a baculovirus (Bacmam) using Opti-MEM medium (Invitrogen) containing 2% fetal calf serum (FCS, HyCone) following loading buffer addition, compound treatment for around 10 minutes and finally adding stimulation buffer. The assay was performed in black clear Kalypsys 1536-well plates. In the screen, Astemizole was used as positive controls. Library compounds were measured for their ability to cause hERG channel blockage in the cell line, as reflected by a decrease in fluorescence intensity, in a concentration-dependent manner. […] AC50 values were determined from concentration-response data modeled with the standard Hill equation.
# qHTS protocol for hERG-U2OS cellular assay
# [Step] [Parameter] [Value] [Description]
# 1. Day 1: Replace medium in 70-80% confluent T225 flask with 2.5 mL of hERG-BacMam virus plus 12.5 mL of phosphate buffered saline (PBS) (corresponding roughly to a multiplicity of infection ratio of 100 virus particles/cell)
# 2. Incubation: 4 hrs @ room Temperature in Dark
# 3. Reagent; Remove virus; wash once with 25 ml DPBS
# 4. Reagent; 35 ml culture medium
# 5. Incubation; 37 °C overnight
# 6. Day2: Reagent; 3 uL; 2000 U2OS cells/well
# 7. Time; 4 hr; 37 °C incubation
# 8. Loading buffer; 1 uL; 0.7X;
# 9. Incubation: 1hr @ RT in Dark.
# 12. Time; 10min; 37 °C incubation
# 13. Read fluorescence Intensity on FDSS for 10 Sec with 1 sec interval
# 14. Reagent; 1 uL; stimulation buffer
# 15. Read fluorescence Intensity on FDSS for 2 min with 1 sec interval
# 16. Detection; Fluorescence Intensity; FDSS
# % is scaled to controls: 0 for no effect and ±100 for the full control effect; potency is read from the fitted curve at half-maximal effect.
# Sequence of Voltage-gated inwardly rectifying potassium channel KCNH2 (Homo sapiens) (Q12809 whole entry, looked up): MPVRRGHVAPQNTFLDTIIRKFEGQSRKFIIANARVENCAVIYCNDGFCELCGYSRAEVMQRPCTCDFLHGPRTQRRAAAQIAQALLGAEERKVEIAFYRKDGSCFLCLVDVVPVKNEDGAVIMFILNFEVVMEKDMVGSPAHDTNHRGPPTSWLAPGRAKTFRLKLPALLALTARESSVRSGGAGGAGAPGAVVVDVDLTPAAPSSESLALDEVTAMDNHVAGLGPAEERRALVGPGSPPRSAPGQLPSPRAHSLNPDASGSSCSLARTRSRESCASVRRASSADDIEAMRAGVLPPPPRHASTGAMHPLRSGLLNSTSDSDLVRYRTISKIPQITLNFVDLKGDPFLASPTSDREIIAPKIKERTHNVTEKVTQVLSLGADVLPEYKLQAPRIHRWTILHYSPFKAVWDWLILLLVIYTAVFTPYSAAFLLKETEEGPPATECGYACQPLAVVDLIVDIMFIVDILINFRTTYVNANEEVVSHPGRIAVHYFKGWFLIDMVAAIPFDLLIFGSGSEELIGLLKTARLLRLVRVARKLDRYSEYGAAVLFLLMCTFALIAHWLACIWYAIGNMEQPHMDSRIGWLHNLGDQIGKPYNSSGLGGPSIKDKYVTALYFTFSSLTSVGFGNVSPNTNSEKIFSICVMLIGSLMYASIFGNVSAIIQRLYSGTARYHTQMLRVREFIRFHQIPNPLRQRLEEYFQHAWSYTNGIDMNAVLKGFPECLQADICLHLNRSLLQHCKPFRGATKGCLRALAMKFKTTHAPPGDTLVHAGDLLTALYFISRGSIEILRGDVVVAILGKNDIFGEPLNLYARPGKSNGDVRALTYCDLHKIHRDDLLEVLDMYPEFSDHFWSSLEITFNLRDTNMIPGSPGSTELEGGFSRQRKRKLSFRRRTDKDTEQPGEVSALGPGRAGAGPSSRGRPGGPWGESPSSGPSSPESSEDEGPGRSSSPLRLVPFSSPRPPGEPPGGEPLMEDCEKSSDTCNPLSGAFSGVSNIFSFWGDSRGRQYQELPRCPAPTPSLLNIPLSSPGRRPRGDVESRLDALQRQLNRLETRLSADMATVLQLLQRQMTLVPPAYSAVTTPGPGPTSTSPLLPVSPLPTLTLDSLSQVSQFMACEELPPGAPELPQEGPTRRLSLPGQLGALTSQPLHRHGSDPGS
Structure (SMILES),"activity change, negative = inhibition",Potency
CC(=O)N(CC(O)CO)c1c(I)c(C(=O)NCC(O)CO)c(I)c(C(=O)NCC(O)CO)c1I (stereo not given),2.73%,–
CN[C@@H]1[C@@H](O)[C@@H](O[C@@H]2[C@H](O)[C@H](O[C@H]3OC(CN)=CC[C@H]3N)[C@@H](N)C[C@H]2N)OCC1(C)O (stereo not given in full),27.2%,–
CC(C)=CCC/C(C)=C/CO,9.01%,–
CN1CCN(C(=O)C2CCCCC2)CC1,14.2%,–
C=CCN1C[C@H](C(=O)N(CCCN(C)C)C(=O)NCC)C[C@@H]2c3cccc4[nH]cc(c34)C[C@H]21,-15.1%,–
CCOC(=O)[C@H](CCc1ccccc1)N[C@@H](C)C(=O)N1CCC[C@H]1C(=O)O,-25%,–
CC(=O)N[C@@H](CC(C)C)C(=O)O,-3.2%,–
CCc1cccc(CC)c1NC(=O)CN(CC(=O)O)CC(=O)O,-14.1% [at 20.6 µM],–
CC[N+](CC)(CC(=O)Nc1c(C)cccc1C)Cc1ccccc1,-8.28%,–
CN1C(C)(C)CCCC1(C)C,–,inactive
COc1ccc(NS(=O)(=O)c2ccc(N)cc2)nn1,-0.0467% [at 20.6 µM],–
C/C(=C(\CCO)SS/C(CCO)=C(\C)N(C=O)Cc1cnc(C)nc1N)N(C=O)Cc1cnc(C)nc1N,5.69%,–
Cc1cc(-n2nc3ccc(Cl)cc3n2)c(O)c(C(C)(C)C)c1,6.01%,–
Cc1c(I)c(=O)n(-c2ccccc2)n1C,-3.14%,–
O=C(O)Cn1c(C(=O)Nc2nc(-c3ccccc3Cl)cs2)cc2ccccc21,4.65%,–
CC(=O)Nc1cccc(O)c1,–,inactive
NC(=O)CCCCC1CCSS1 (stereo not given),3.63%,–
CCCCCCCCCCOc1cc2c(=O)c(C(=O)OCC)c[nH]c2cc1OCC,12.5%,–
O=c1[nH]c2cc(C(F)(F)F)c(N3CCOCC3)cc2n(CP(=O)(O)O)c1=O,23.3%,–
CC(=O)N[C@@H](Cc1ccc(O)cc1)C(=O)O,3.38%,–

Structure (SMILES),"activity change, negative = inhibition",Potency
COc1ccc(C(=O)N2CCN(CC(=O)N3CCOCC3)CC2)cc1,5.96%,–
C[N+](C)(C)CC[N+]1(C)Cc2c(Cl)c(Cl)c(Cl)c(Cl)c2C1,11.5%,–
c1ccc2[nH]ccc2c1,39%,–
Cc1ccc(C(C)C)c(O)c1,-0.242%,–
COc1ccc(C(=O)NCc2ccc(OCCN(C)C)cc2)cc1OC,7.3%,–
NC(=O)[C@@H]1CSSCCC(=O)N[C@@H](CCCCN=C(N)N)C(=O)NCC(=O)N[C@@H](CC(=O)O)C(=O)N[C@@H](Cc2c[nH]c3ccccc23)C(=O)N2CCC[C@H]2C(=O)N1 ([Mpa][hArg]GDWPC-NH2; disulfide 1-7),11.2%,–
O=C(Cn1ccnc1[N+](=O)[O-])NCc1ccccc1,12.8%,–
O=C(O)C(S)C(S)C(=O)O (stereo not given),2.84%,–
Cc1cc(OI)c(C(C)C)cc1-c1cc(C(C)C)c(OI)cc1C,-5.35%,–
COc1ccc(O)cc1,–,inactive
COc1cc(O)cc(O)c1,11.3%,–
COc1ccccc1OCC(O)CO (stereo not given),-11.1% [at 20.6 µM],–
CN(C/C=C/C#CC(C)(C)C)Cc1cccc2ccccc12,–,12.6 µM (active)
NS(=O)(=O)c1ccc(NC(=O)CCC(=O)O)cc1,7.42%,–
O=C(OOC(=O)c1ccccc1)c1ccccc1,-5.48%,–
O=C(CN1CCNCC1)NC1CCCCC1,1.11%,–
Cc1cc(O)cc(C)c1Cl,5.58%,–
O=C(O)Cc1ccc(CCNS(=O)(=O)c2ccc(Cl)cc2)cc1,24.8%,–
Cc1cc(C)c(NC(=O)CN(CC(=O)O)CC(=O)O)c(C)c1Br,1.52%,–
CC(C)(C)C(=O)OCOC(=O)[C@@H]1N2C(=O)[C@@H](NC(=O)[C@H](N)c3ccccc3)[C@H]2SC1(C)C,8.02% [at 20.6 µM],–
